# Experimental data: publication PMC5700166
# Where a chain is given by its changes, count along the chain named.
# Experiments:
# Assay in all cases: protein-binding microarray (PBM); PBM: ~300 nM protein, 6 mM HEPES pH 7.8, 80 mM KCl, 0.5 mM EDTA, 0.5 mM EGTA, 6% glycerol, 35 ng/ul poly-dIdC, 1% milk, 1 h, room temperature; Ap Aiptasia and Nv Nematostella (sea anemones) / Co Capsaspora / Aq Amphimedon (sponge) / Dm Drosophila / Hu human; RHD is the Rel homology domain; high values mean tight binding
# Conditions in all cases: dsDNA, one strand shown
# [1] = molecular target: T1, GST-Ap-NF-kB RHD (Exaiptasia pallida (Aiptasia), UniProt A0A913YAJ5 2-422)
# T1 sequence: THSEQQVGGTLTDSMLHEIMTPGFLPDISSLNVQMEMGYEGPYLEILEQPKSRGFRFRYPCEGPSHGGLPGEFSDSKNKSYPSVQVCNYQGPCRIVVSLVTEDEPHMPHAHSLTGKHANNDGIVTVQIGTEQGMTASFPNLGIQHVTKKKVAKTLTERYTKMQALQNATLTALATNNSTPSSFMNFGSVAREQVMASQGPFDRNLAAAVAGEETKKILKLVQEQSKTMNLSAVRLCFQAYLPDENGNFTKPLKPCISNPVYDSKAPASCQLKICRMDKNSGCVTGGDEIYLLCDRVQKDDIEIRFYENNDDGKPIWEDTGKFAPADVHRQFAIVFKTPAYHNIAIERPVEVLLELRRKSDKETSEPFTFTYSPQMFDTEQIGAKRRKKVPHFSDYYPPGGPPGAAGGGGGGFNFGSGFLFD
# [2] = molecular target: T2, GST-Nv-NF-kB (Cys allele) (Nematostella vectensis, UniProt E5G601 2-411)
# T2 sequence: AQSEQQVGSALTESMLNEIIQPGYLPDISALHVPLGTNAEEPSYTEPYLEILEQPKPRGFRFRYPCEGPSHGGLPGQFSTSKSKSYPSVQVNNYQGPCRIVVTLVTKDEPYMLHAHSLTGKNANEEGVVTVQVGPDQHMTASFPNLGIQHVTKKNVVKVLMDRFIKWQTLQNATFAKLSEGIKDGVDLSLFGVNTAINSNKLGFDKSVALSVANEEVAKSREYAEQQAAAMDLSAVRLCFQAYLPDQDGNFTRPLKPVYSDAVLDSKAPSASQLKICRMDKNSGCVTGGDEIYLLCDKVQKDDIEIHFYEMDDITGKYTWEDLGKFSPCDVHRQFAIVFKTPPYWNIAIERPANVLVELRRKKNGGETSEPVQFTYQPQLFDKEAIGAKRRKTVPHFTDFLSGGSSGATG
# [3] = molecular target: T3, GST-Nv-NF-kB (Ser allele) (Nematostella vectensis, UniProt A7UNT2 2-411)
# T3 sequence: T2 sequence with Q21R, C66S, S207N, E215Q, V217A, E225K, A268E, D399E
# [4] = molecular target: T4, GST-Dm-Relish (Drosophila melanogaster, UniProt Q94527 99-473)
# T4 sequence: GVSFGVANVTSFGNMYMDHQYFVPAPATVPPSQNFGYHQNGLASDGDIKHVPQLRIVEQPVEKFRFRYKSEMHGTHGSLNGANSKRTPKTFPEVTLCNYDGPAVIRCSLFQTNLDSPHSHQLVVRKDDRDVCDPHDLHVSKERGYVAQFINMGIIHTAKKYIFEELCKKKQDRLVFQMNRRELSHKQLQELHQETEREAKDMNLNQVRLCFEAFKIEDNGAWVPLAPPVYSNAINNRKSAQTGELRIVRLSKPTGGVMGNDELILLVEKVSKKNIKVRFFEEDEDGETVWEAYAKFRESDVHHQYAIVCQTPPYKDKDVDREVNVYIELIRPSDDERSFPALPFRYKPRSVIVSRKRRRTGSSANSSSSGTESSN
# [5] = molecular target: T5, GST-Aq-NF-kB (Amphimedon queenslandica, UniProt A9Y5G7 2-389)
# T5 sequence: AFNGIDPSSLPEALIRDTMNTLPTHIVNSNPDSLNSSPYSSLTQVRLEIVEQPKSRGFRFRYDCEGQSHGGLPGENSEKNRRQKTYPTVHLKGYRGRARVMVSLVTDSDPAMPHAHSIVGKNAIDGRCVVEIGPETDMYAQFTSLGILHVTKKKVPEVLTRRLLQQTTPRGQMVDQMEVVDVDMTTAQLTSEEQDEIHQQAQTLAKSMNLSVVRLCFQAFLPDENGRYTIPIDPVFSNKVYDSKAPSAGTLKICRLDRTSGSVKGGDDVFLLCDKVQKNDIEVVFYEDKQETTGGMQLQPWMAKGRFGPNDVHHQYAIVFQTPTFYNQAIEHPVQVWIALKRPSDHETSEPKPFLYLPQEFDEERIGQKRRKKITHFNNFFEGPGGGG
# [6] = molecular target: GST-Hu-p50 (Homo sapiens, UniProt P19838 7-356)
# [7] = molecular target: T6, GST-Co-NF-kB (Capsaspora owczarzaki, UniProt F1ARL5 200-546)
# T6 sequence: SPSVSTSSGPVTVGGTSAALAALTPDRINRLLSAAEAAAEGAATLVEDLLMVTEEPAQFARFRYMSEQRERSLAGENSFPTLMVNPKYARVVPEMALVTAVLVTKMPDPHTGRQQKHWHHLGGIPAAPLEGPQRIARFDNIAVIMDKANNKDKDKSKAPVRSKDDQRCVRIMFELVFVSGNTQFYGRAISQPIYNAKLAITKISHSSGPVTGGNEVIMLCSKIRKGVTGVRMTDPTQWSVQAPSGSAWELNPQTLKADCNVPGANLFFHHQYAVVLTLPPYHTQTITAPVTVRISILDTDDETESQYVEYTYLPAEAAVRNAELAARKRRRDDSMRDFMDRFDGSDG
# GST-Hu-p50, sequence (P19838 7-356): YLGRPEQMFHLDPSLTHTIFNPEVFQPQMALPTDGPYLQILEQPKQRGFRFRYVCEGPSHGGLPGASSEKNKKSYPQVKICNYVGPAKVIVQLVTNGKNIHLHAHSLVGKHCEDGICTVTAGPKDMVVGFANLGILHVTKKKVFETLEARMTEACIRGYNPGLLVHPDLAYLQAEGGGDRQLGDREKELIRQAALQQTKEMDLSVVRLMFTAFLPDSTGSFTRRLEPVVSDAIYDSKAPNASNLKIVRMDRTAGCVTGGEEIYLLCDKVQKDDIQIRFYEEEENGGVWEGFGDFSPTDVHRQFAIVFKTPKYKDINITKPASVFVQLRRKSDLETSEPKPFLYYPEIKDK
Sequence,binding signal [1] [z-score],binding signal [2] [z-score],binding signal [3] [z-score],binding signal [4] [z-score],binding signal [5] [z-score],binding signal [6] [z-score],binding signal [7] [z-score]
CCGATTAACATCAGGAGAGTACCTGATGTTAATCGGGTCTTGATTCGCTTGACGCTGCTG,1.28,2.32,3.99,2.54,3.47,2.62,
CCGATTAACATCAGGGGCTTCACTGATGTTAATCGGGTCTTGATTCGCTTGACGCTGCTG,3.16,3.35,2.69,7.68,4.89,4.01,
CCGATTAACATCACGGTAATTCCTGATGTTAATCGGGTCTTGATTCGCTTGACGCTGCTG,1.42,2.05,2.65,5.3,4.04,1.7,
CCGATTAACATCAGGGAGGTACCTGATGTTAATCGGGTCTTGATTCGCTTGACGCTGCTG,3.34,2.59,2.93,5.13,3.92,2.03,
CCGATTAACATCAGGAAATCACCTGATGTTAATCGGGTCTTGATTCGCTTGACGCTGCTG,2.81,3.51,3.89,7.51,4.87,5.42,
CCGATTAACATCAGGTAATTTTATGATGTTAATCGGGTCTTGATTCGCTTGACGCTGCTG,1.38,3.29,5.66,3.58,2.95,4.06,
CCGATTAACATCAGGGTTTCACCTGATGTTAATCGGGTCTTGATTCGCTTGACGCTGCTG,1.51,1.95,1.23,5.71,3.71,2.5,
CCGATTAACATCAGGGAGTTCACTGATGTTAATCGGGTCTTGATTCGCTTGACGCTGCTG,2.23,2.42,1.78,5.79,4.22,2.32,
CCGATTAACATCACGGGATTTCGTGATGTTAATCGGGTCTTGATTCGCTTGACGCTGCTG,1.77,1.88,1.43,3.68,1.91,2.12,
CCGATTAACATCAGGGGAATTACTGATGTTAATCGGGTCTTGATTCGCTTGACGCTGCTG,8.73,10.6,10.2,10.2,8.27,7.09,7.45
CCGATTAACATCACGAAAGTCCCTGATGTTAATCGGGTCTTGATTCGCTTGACGCTGCTG,6.26,6.77,7.54,5.86,5.78,5.45,
CCGATTAACATCAGGGTTCCCCATGATGTTAATCGGGTCTTGATTCGCTTGACGCTGCTG,6.72,5.05,5.17,7.85,4.21,3.83,5.37
CCGATTAACATCAGGAAAGCACCTGATGTTAATCGGGTCTTGATTCGCTTGACGCTGCTG,2.85,4.19,2.69,6.13,5.89,4.74,
CCGATTAACATCAGGGAGGGAAATGATGTTAATCGGGTCTTGATTCGCTTGACGCTGCTG,2.6,4.76,3.78,1.23,3.72,2.8,3.79
CCGATTAACATCAGAAAAGTACCTGATGTTAATCGGGTCTTGATTCGCTTGACGCTGCTG,3.82,6.4,9.87,8.45,4.69,6.05,
CCGATTAACATCAGAAGATCCCCTGATGTTAATCGGGTCTTGATTCGCTTGACGCTGCTG,7.16,6.92,6.96,7.44,6.44,5.61,2.91
CCGATTAACATCACTTTTTCCCCTGATGTTAATCGGGTCTTGATTCGCTTGACGCTGCTG,6.12,7.44,9.65,3.45,4.94,5.64,10.6
CCGATTAACATCAGAATTCCCCCTGATGTTAATCGGGTCTTGATTCGCTTGACGCTGCTG,10.1,11.8,11.7,8.22,8.47,8.34,10.8
CCGATTAACATCAGGGATTTACATGATGTTAATCGGGTCTTGATTCGCTTGACGCTGCTG,2.19,2.3,1.4,9.71,3.34,1.92,
CCGATTAACATCACGGGTTCCCCTGATGTTAATCGGGTCTTGATTCGCTTGACGCTGCTG,7.55,5.61,6.62,7.65,4.79,4.64,5.5
CCGATTAACATCACGGAATTCCCTGATGTTAATCGGGTCTTGATTCGCTTGACGCTGCTG,6.01,6.74,,7.05,7.07,4.62,3.4
CCGATTAACATCAGGAAAGACCCTGATGTTAATCGGGTCTTGATTCGCTTGACGCTGCTG,2.17,4.11,1.92,4.41,6.37,3.3,
CCGATTAACATCAAGGGGTTTCCTGATGTTAATCGGGTCTTGATTCGCTTGACGCTGCTG,6.93,5.76,4.08,7.98,6.62,5.36,
CCGATTAACATCACGGGATTACCTGATGTTAATCGGGTCTTGATTCGCTTGACGCTGCTG,3.75,1.79,2.51,5.47,4.66,1.16,
CCGATTAACATCAGGAAATTACCTGATGTTAATCGGGTCTTGATTCGCTTGACGCTGCTG,1.96,4.03,5.26,4.76,5.23,3.82,
